# Measured values as given in PubChem BioAssay.
# Where “and” joins values, the source holds several entries; their conditions need not be identical. Identical values can stand only once. Results filed as inconclusive are left out. Calls of active or inactive are those of the source.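 Rule for the calls, unless noted: active = normalized viability below 100% at a tested concentration; inactive = the rest.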
# Experiments:
# [1] = viability loss in pontine glioma line – cell-based, SU-DIPG-XXV, MIPE5.0, CellTiter-Glo, qHTS, dose response (AID 1347065; cut-off not given, nearly all actives have AC50 up to about 26 µM;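 note: cells exposed to compound for 48 hours before ATP readout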); conditions: CellTiter-Glo ATP luminescence
# [2] = SU-DIPG-VI glioma cell viability, MIPE4.0 library, CellTiter-Glo luminescence, qHTS (AID 1347066; cut-off not given, nearly all actives have AC50 up to about 30 µM;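 note: cells exposed to compound for 48 hours before readout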); conditions: CellTiter-Glo ATP luminescence
# [3] = inhibitors of Cryptococcus chitosan production, flow cytometry, Cibacron Brilliant Red staining (AID 1347148; call rule not given here;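 note: compound exposure lasted three days at 37 degrees C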); conditions: Cryptococcus neoformans chitosan, stronger effect = lower value; at 10 µM unless noted
# [4] = modifiers of HSF1 nuclear foci, imaging, Selleck Cancer Library (AID 1347162; in the data active = plate-normalised HSF1 focus index below about 0.46); conditions: human cells, at 10 µM; SSMD: measured here: HSF1 foci SSMD mean; cell count: measured here: cell number; plate-normalised HSF1 focus index: stronger effect = lower value
# [5] = phospholipid biosynthesis inhibitors in animal cells, primary screen, cell-based, LOPAC library, screen 4 (AID 1347384; call rule not given here); conditions: phospholipid biosynthesis inhibition screen, at 10 µM
# [6] = survival rescue of mitochondrial mutant cells in low glucose, primary screen, MELAS cybrids, Rieske KO mouse fibroblasts, CellTiter-Glo (AID 1508586;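 active = mean z-score across replicates of 1.96 or higher in either the MELAS or the Rieske mutant cell line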;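 note: z relative to plate mean and SD of compound and empty wells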)
# [7] = ovarian cancer cell viability with rucaparib, profiling panel, oncology-focused library, rucaparib conditional (AID 1508598); conditions: patient-derived ovarian cancer cells, CellTiter-Glo viability, 144 h, stronger effect = lower value
# [8] = viability rescue of complex I mutant cybrids, primary screen, cell-based, galactose medium, ATP luminescence (AID 1645843;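 active = z-score of at least 1.8 in each of two replicates, scored against plate mean and spread of sample wells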;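 note: positive z means more ATP and so rescue of galactose-driven cybrid death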); conditions: complex I mutant cybrid cells, 72 h, stronger effect = higher value
# [9] = JHH-DIPG-1 glioma cell viability, MIPE5.0 library, CellTiter-Glo luminescence, qHTS (AID 1347067; cut-off not given, nearly all actives have AC50 up to about 26 µM;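 note: cells exposed to compound for 48 hours before readout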); conditions: JHH-DIPG-1 glioma viability, CellTiter-Glo ATP luminescence
# [10] = SU-DIPG-XXV glioma cell viability, MIPE5.0 library, qHTS (AID 1347068; cut-off not given, nearly all actives have IC50 up to about 30 µM)
# [11] = target: NAD(+) hydrolase SARM1 (Homo sapiens) (UniProt Q6SZW1); assay: SARM1 TIR NADase inhibitors, cell lysate, NAD-Glo luminescence (AID 1508614;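 active = compound whose remaining NAD level is above about 45 nM, limit read from the data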;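 note: higher remaining NAD means stronger inhibition of SARM1 NADase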); conditions: SAM-TIR HEK293T lysate NADase, at 1 µM, stronger effect = higher value
# [12] = sensitizers of A549 cells to miR-34 induction, primary screen, imaging, A549 dox-inducible miR-34, nuclei and caspase counts (AID 1347080;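 active = compounds whose cell count with miR-34 switched on is under 0.7 times the count with it off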); conditions: A549 miR-34 inducible, Hoechst nuclei count, 48 h
# [13] = MELAS cybrid survival, CellTiter-Glo 48 h, stronger effect = higher value
# [14] = Rieske KO mouse fibroblast survival, CellTiter-Glo 72 h
# [15] = at 0.000305 µM, OCI-C5x cells, with rucaparib 10 µM, 100% = cells with rucaparib alone
# [16] = at 0.000305 µM, OCI-C5x cells, without rucaparib
# [17] = at 0.000305 µM, OCI-P5x cells, with rucaparib 20 µM, 100% = cells with rucaparib alone
# [18] = at 0.000305 µM, OCI-P5x cells, without rucaparib
# [19] = at 0.00122 µM, OCI-C5x cells, with rucaparib 10 µM, 100% = cells with rucaparib alone
# [20] = at 0.00122 µM, OCI-C5x cells, without rucaparib
# [21] = at 0.00122 µM, OCI-P5x cells, with rucaparib 20 µM, 100% = cells with rucaparib alone
# [22] = at 0.00122 µM, OCI-P5x cells, without rucaparib
# [23] = at 0.00488 µM, OCI-C5x cells, with rucaparib 10 µM, 100% = cells with rucaparib alone
# [24] = at 0.00488 µM, OCI-C5x cells, without rucaparib
# [25] = at 0.00488 µM, OCI-P5x cells, with rucaparib 20 µM, 100% = cells with rucaparib alone
# [26] = at 0.00488 µM, OCI-P5x cells, without rucaparib
# [27] = at 0.0195 µM, OCI-C5x cells, with rucaparib 10 µM, 100% = cells with rucaparib alone
# [28] = at 0.0195 µM, OCI-C5x cells, without rucaparib
# [29] = at 0.0195 µM, OCI-P5x cells, with rucaparib 20 µM, 100% = cells with rucaparib alone
# [30] = at 0.0195 µM, OCI-P5x cells, without rucaparib
# [31] = at 0.0781 µM, OCI-C5x cells, with rucaparib 10 µM, 100% = cells with rucaparib alone
# [32] = at 0.0781 µM, OCI-C5x cells, without rucaparib
# [33] = at 0.0781 µM, OCI-P5x cells, with rucaparib 20 µM, 100% = cells with rucaparib alone
# [34] = at 0.0781 µM, OCI-P5x cells, without rucaparib
# [35] = at 0.313 µM, OCI-C5x cells, with rucaparib 10 µM, 100% = cells with rucaparib alone
# [36] = at 0.313 µM, OCI-C5x cells, without rucaparib
# [37] = at 0.313 µM, OCI-P5x cells, with rucaparib 20 µM, 100% = cells with rucaparib alone
# [38] = at 0.313 µM, OCI-P5x cells, without rucaparib
# [39] = at 1.25 µM, OCI-C5x cells, with rucaparib 10 µM, 100% = cells with rucaparib alone
# [40] = at 1.25 µM, OCI-C5x cells, without rucaparib
# [41] = at 1.25 µM, OCI-P5x cells, with rucaparib 20 µM, 100% = cells with rucaparib alone
# [42] = at 1.25 µM, OCI-P5x cells, without rucaparib
# [43] = at 5 µM, OCI-C5x cells, with rucaparib 10 µM, 100% = cells with rucaparib alone
# [44] = at 5 µM, OCI-C5x cells, without rucaparib
# [45] = at 5 µM, OCI-P5x cells, with rucaparib 20 µM, 100% = cells with rucaparib alone
# [46] = at 5 µM, OCI-P5x cells, without rucaparib
# NAD(+) hydrolase SARM1 (Homo sapiens), sequence (Q6SZW1 whole entry, looked up): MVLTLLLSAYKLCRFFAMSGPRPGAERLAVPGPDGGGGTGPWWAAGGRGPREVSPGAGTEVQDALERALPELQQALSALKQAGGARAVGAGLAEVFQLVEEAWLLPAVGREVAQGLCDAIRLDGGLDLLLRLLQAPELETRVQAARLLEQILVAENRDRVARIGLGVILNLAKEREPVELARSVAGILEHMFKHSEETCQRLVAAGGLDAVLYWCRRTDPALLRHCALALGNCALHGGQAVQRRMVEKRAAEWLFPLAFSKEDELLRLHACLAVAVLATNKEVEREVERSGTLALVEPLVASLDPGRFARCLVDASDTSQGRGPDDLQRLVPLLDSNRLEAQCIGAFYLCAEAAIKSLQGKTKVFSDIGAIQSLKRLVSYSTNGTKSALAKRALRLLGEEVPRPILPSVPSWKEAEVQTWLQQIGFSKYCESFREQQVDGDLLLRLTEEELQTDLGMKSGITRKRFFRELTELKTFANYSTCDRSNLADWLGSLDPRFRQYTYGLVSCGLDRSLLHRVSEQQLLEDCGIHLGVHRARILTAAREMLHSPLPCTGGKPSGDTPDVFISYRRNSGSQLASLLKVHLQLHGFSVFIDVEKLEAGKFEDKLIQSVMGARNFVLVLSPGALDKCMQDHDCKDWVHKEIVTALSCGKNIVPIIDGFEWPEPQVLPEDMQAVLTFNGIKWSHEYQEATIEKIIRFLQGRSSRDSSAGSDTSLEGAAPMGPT
smiles,measurement,setting,value
COC(=O)Nc1nc2ccc(C(=O)c3cccs3)cc2[nH]1,AC50,[1],118 nM (active)
same,AC50,[2],3720 nM (active)
same,fold fluorescence,[3],18.7 [at 165.9 µM] (inactive)
same,SSMD,[4],3.16
same,cell count,[4],6830
same,plate-normalised HSF1 focus index,[4],1.2 (inactive)
same,outcome,[5],inactive
same,z-score,[6]; [13],-0.757 (inactive) and 1.39 (inactive) and -3.68 (inactive)
same,z-score,[6]; [14],0.709 and -0.844 and -0.416
same,viability,[7]; [15],120% (inactive)
same,viability,[7]; [16],106% (inactive)
same,viability,[7]; [17],89% (active)
same,viability,[7]; [18],84.1% (active)
same,viability,[7]; [19],116% (inactive)
same,viability,[7]; [20],108% (inactive)
same,viability,[7]; [21],88% (active)
same,viability,[7]; [22],90.4% (active)
same,viability,[7]; [23],112% (inactive)
same,viability,[7]; [24],108% (inactive)
same,viability,[7]; [25],87.3% (active)
same,viability,[7]; [26],58% (active)
same,viability,[7]; [27],96.1% (active)
same,viability,[7]; [28],74% (active)
same,viability,[7]; [29],68.5% (active)
same,viability,[7]; [30],32.7% (active)
same,viability,[7]; [31],71.2% (active)
same,viability,[7]; [32],69.2% (active)
same,viability,[7]; [33],62.5% (active)
same,viability,[7]; [34],35.1% (active)
same,viability,[7]; [35],89% (active)
same,viability,[7]; [36],97.5% (active)
same,viability,[7]; [37],77.5% (active)
same,viability,[7]; [38],52.1% (active)
same,viability,[7]; [39],56.8% (active)
same,viability,[7]; [40],60.1% (active)
same,viability,[7]; [41],67.3% (active)
same,viability,[7]; [42],48% (active)
same,viability,[7]; [43],55.3% (active)
same,viability,[7]; [44],38.7% (active)
same,viability,[7]; [45],52.5% (active)
same,viability,[7]; [46],14.7% (active)
same,z-score,[8],-0.685 (inactive) and -1.18 (inactive) and -0.46 (inactive)
Cc1[nH]c(=O)c(C#N)cc1-c1ccncc1,outcome,[1],inactive
same,outcome,[9],inactive
same,outcome,[10],inactive
same,fold fluorescence,[3],6.33 [at 236.7 µM] (inactive)
same,outcome,[5],inactive
same,z-score,[6]; [13],-0.327 (inactive) and 0.548 (inactive) and 0.108 (inactive)
same,z-score,[6]; [14],0.87 and -0.397 and -0.212
same,remaining NAD,[11],10 nM (inactive)
same,z-score,[8],0.46 (inactive) and 0.67 (inactive) and 0.525 (inactive)
CN(Cc1cnc2nc(N)nc(N)c2n1)c1ccc(C(=O)N[C@@H](CCC(=O)O)C(=O)O)cc1,AC50,[1],417 nM (active)
same,outcome,[9],inactive
same,outcome,[10],inactive
same,fold change,"[12]; stronger effect = lower value, cell number ratio, induced over uninduced",1.49 (inactive) and 1.21 (inactive) and 1.07 (inactive)
same,fold change,[12]; measured here: relative caspase fold change +Dox/-Dox,1.22 and 0.656 and 1.41
same,cell count,"[12]; measured here: total cells with miR-34 induction, stronger effect = lower value",2980 and 3110 and 5280
same,cell count,[12]; measured here: total cells without miR-34 induction,2000 and 2580 and 4920
same,fold fluorescence,[3],3.97 [at 117.8 µM] (inactive)
same,SSMD,[4],2.25
same,cell count,[4],7580
same,plate-normalised HSF1 focus index,[4],1.08 (inactive)
same,outcome,[5],inactive
same,z-score,[6]; [13],1.68 (inactive)
same,z-score,[6]; [14],-0.369
same,viability,[7]; [15],110% (inactive)
same,viability,[7]; [16],111% (inactive)
same,viability,[7]; [17],113% (inactive)
same,viability,[7]; [18],112% (inactive)
same,viability,[7]; [19],104% (inactive)
same,viability,[7]; [20],91.8% (active)
same,viability,[7]; [21],111% (inactive)
same,viability,[7]; [22],109% (inactive)
same,viability,[7]; [23],113% (inactive)
same,viability,[7]; [24],106% (inactive)
same,viability,[7]; [25],111% (inactive)
same,viability,[7]; [26],111% (inactive)
same,viability,[7]; [27],105% (inactive)
same,viability,[7]; [28],103% (inactive)
same,viability,[7]; [29],103% (inactive)
same,viability,[7]; [30],105% (inactive)
same,viability,[7]; [31],59.6% (active)
same,viability,[7]; [32],35.7% (active)
same,viability,[7]; [33],110% (inactive)
same,viability,[7]; [34],98.3% (active)
same,viability,[7]; [35],18.2% (active)
same,viability,[7]; [36],17.2% (active)
same,viability,[7]; [37],104% (inactive)
same,viability,[7]; [38],93.3% (active)
same,viability,[7]; [39],17.8% (active)
same,viability,[7]; [40],16.5% (active)
same,viability,[7]; [41],101% (inactive)
same,viability,[7]; [42],90.7% (active)
same,viability,[7]; [43],27.2% (active)
same,viability,[7]; [44],26% (active)
same,viability,[7]; [45],94% (active)
same,viability,[7]; [46],87.3% (active)
same,z-score,[8],-1.06 (inactive) and -0.71 (inactive)
